The values below come from PubChem BioAssay (Tox21).

Assay [1] can be described thus: cAMP Responsive Elements (CRE) small molecule antagonists, cell-based qHTS assay: qHTS cell viability counter screen (AID 2060913). Note: nearly all actives have a fitted effect of over 40% in size. In a few lines: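 Cytotoxicity counter screen multiplexed with the CRE-bla antagonist read: HEK293T cells in DMEM with dialyzed FBS and 25 mM HEPES were treated 3 hrs under 0.25 uM final NKH477, then viability measured by CellTiter-Glo luminescence.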
(qHTS replaces the single test concentration by a dilution series.)

Assay [2] is described as follows: cAMP Responsive Elements (CRE) small molecule agonists, cell-based qHTS assay: qHTS cell viability counter screen (AID 2060914).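 Note: viability read after 3 h of compound exposure; nearly all actives have a fitted effect of over 50% in size.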 In a few lines:
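HEK 293T CRE-bla; DMEM + 10% dialyzed FBS, 25 mM HEPES; 18 h pre-incubation; compound 3 h, 37 °C/5% CO2; CellTiter-Glo added after reporter read; luminescence after 30 min RT.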

Where “and” joins values, the source holds several entries; their conditions need not be identical. Identical values can stand only once. Inconclusive results are not listed. Unmarked numbers belong to inactive results. Calls of active or inactive are those of the source. Calls come from the whole dose curve; as a rule, active = well fitted cell-killing curve with a large enough effect in the repeat runs; inconclusive = weak or mixed curves, or effect the other way; inactive = flat fitted curve, though single readings scatter.
% is set by controls: 0 for no effect and ±100 for the full control effect; potency is the fitted concentration of half-maximal effect.

As for `CC(C)C1(C)N=C(c2nc3ccccc3cc2C(=O)O)NC1=O` (stereo not given), the Potency result in assay [1] and in assay [2] was “inactive” throughout.

As for `O=C(O)C(Cl)(Cl)Br`, the Potency result in assay [1] and in assay [2] was “inactive” in each case.

Consider `C=C(C)C(=O)[O][Sn]([CH2]CCC)([CH2]CCC)[CH2]CCC`, for which the Potency is 7.7 µM (active) in assay [1] and 4.86 µM (active) in assay [2].

`CCCCC(CC)C(=O)Cl` (stereo not given): the Potency result in assay [1] and in assay [2] was “inactive” each time.

On to `CC(C)CCON=O`, for which the Potency result in assay [1] and in assay [2] was “inactive” in each case.

For the compound `CCN(C)N=O`, the Potency entry in assay [1] and in assay [2] was “inactive” throughout.

As for `CC(C)=CC1C(C(=O)OCc2cccc(Oc3ccccc3)c2)C1(C)C` (stereo not given), the Potency entry in assay [1] and in assay [2] was “inactive” throughout.

On to `CN1C2CCC(C)(C)C1CC(OC(=O)C(O)(c1cccs1)c1cccs1)C2` (stereo not given), for which the Potency entry in assay [1] and in assay [2] was “inactive” in each case.

On to `CNC(C)(C)Cc1ccccc1`, for which the Potency entry in assay [1] and in assay [2] was “inactive” in each case.

On to `CC(C)CCCCCCCOC(=O)c1ccccc1C(=O)OCCCCCCCC(C)C`, for which the Potency entry in assay [1] and in assay [2] was “inactive” throughout.

Turning to `CCCN(CCCl)c1c([N+](=O)[O-])cc(C(F)(F)F)cc1[N+](=O)[O-]`, the Potency result in assay [1] and in assay [2] was “inactive” throughout.

For the compound `CC(C)c1ccc(O)cc1`, the Potency result in assay [1] and in assay [2] was “inactive” throughout.

As for `O=C(O)c1cccc(Cl)c1`, the Potency entry in assay [1] and in assay [2] was “inactive” in each case.

Take `CN(C)c1ccc(N=Nc2ccccc2)cc1`: the Potency result in assay [1] and in assay [2] was “inactive” in each case.

Consider `O=C(O)C(Cl)Cl`, for which the Potency entry in assay [1] and in assay [2] was “inactive” throughout.

For the compound `C=CCOC(C)=O`, the Potency result in assay [1] and in assay [2] was “inactive” in each case.

With `CCCC1CCCCN1` (stereo not given), the Potency result in assay [1] and in assay [2] was “inactive” each time.

Take `C[N+]1(C)[C@@H]2CC[C@H]1CC(OC(=O)C(CO)c1ccccc1)C2` (stereo not given in full): the Potency entry in assay [1] and in assay [2] was “inactive” each time.

`CCN(CC)CCOC(=O)C(C)(c1ccccc1)c1ccccc1`: the Potency entry in assay [1] and in assay [2] was “inactive” each time.

As for `CCC1(C2=NCCN2)Cc2ccccc2O1` (stereo not given), the Potency entry in assay [1] and in assay [2] was “inactive” throughout.

As for `O=S(=O)(Cl)Cl`, the Potency entry in assay [1] and in assay [2] was “inactive” throughout.

In the case of `CCCCCCBr`, the Potency result in assay [1] and in assay [2] was “inactive” each time.

Regarding `CC(C)(c1ccc(OCC2CO2)cc1)c1ccc(OCC2CO2)cc1` (stereo not given), the Potency entry in assay [1] and in assay [2] was “inactive” each time.

For the compound `CC(=O)[O-].CC(=O)[O-].[Hg+2]`, the results for the Potency in assay [1] and in assay [2] were 8.63 µM (active) and 10.9 µM (active), respectively.

Consider `CCOP(=O)(OCC)Oc1nc(Cl)c(Cl)cc1Cl`, for which the Potency entry in assay [1] and in assay [2] was “inactive” each time.

Turning to `CCN(CC)CCO`, the Potency entry in assay [1] and in assay [2] was “inactive” in each case.

Regarding `CN(C)C(=O)Nc1cccc(C(F)(F)F)c1`, the Potency entry in assay [1] and in assay [2] was “inactive” throughout.

On to `Clc1ccccc1N1CCNCC1`, for which the Potency result in assay [1] and in assay [2] was “inactive” in each case.

Take `CCNc1nc(Cl)nc(NC(C)C)n1`: the Potency entry in assay [1] and in assay [2] was “inactive” throughout.

As for `CCNCC`, the Potency result in assay [1] and in assay [2] was “inactive” each time.

Turning to `CC1CCCCC1NC(=O)Nc1ccccc1` (stereo not given), the Potency result in assay [1] and in assay [2] was “inactive” in each case.

Consider `O=C(O)C1(c2ccc3c(c2)OC[C@H](Cc2ccc(-c4ccccc4)cc2)[C@H]3O)CCCC1`, for which the Potency entry in assay [1] and in assay [2] was “inactive” in each case.

Turning to `C=CC(=O)OCCN(C)C`, the Potency entry in assay [1] and in assay [2] was “inactive” in each case.

Regarding `[CH3][Sn]([Cl])([Cl])[Cl]`, the Potency entry in assay [1] and in assay [2] was “inactive” in each case.

As to `Nc1cccc2ccccc12`, the Potency entry in assay [1] and in assay [2] was “inactive” in each case.

For `C[C@]12C=CC(=O)C=C1CC[C@@H]1[C@@H]2CC[C@@]2(C)[C@H]1CC[C@]2(C)O`, the Potency entry in assay [1] and in assay [2] was “inactive” throughout.

With `c1ccc2c(c1)OCC(C1=NCCN1)O2` (stereo not given), the Potency entry in assay [1] and in assay [2] was “inactive” each time.

As to `COc1ccccc1N`, the Potency result in assay [1] and in assay [2] was “inactive” in each case.

As for `O=C(O)c1nc(Cl)ccc1Cl`, the Potency result in assay [1] and in assay [2] was “inactive” in each case.

In the case of `CCC(CC)(CNC(=O)CCCO)c1cccc(OC)c1`, the Potency entry in assay [1] and in assay [2] was “inactive” throughout.

As to `CC1=C(C(=O)O)N2C(=O)[C@@H](N)[C@H]2SC1`, the viability change, negative = cytotoxic in assay [1] was 6.72% [at 18.9 µM]. Also, the activity change, negative = cytotoxicity in assay [2] is 16% [at 18.9 µM].

With `CC(=O)[O-].CC(=O)[O-].O.O.O.[Pb+2]`, the Potency result in assay [1] and in assay [2] was “inactive” each time.

As for `CN/C(=N\[N+](=O)[O-])NCc1cnc(Cl)s1`, the Potency entry in assay [1] and in assay [2] was “inactive” throughout.

For `O=NN1CCOCC1`, the Potency entry in assay [1] and in assay [2] was “inactive” throughout.

With `CCC(C)(C)C(=O)OC1=C(c2ccc(Cl)cc2Cl)C(=O)OC12CCCCC2`, the Potency result in assay [1] and in assay [2] was “inactive” each time.

On to `CC(C)OC(=S)S`, for which the Potency entry in assay [1] and in assay [2] was “inactive” each time.

`CN(C)CCc1ccc(O)cc1`: the Potency entry in assay [1] and in assay [2] was “inactive” in each case.

As to `ClC1C(Cl)C(Cl)C(Cl)C(Cl)C1Cl` (stereo not given), the Potency result in assay [1] and in assay [2] was “inactive” in each case.

As for `Nc1c(Cl)c(Cl)nc(C(=O)O)c1Cl`, the Potency result in assay [1] and in assay [2] was “inactive” throughout.

On to `CC(=[OH+])/C=C(/C)[O-].CC(=[OH+])/C=C(\C)[O-].CC(=[OH+])/C=C(\C)[O-].[Al]`, for which the Potency entry in assay [1] and in assay [2] was “inactive” throughout.

With `CCCCOCC1CO1` (stereo not given), the Potency entry in assay [1] and in assay [2] was “inactive” in each case.

For the compound `CCCCCCCCCCCCCCCC[N+](C)(C)C`, the Potency in assay [1] is 54.5 µM (active); in assay [2] it was 29.5 µM (active) and 61.1 µM (active) and 26.6 µM (active).

Take `O=c1n(Cl)c(=O)n(Cl)c(=O)n1Cl`: the Potency entry in assay [1] and in assay [2] was “inactive” throughout.

Consider `CC(Cc1ccccc1)NCCCCl` (stereo not given), for which the Potency result in assay [1] and in assay [2] was “inactive” throughout.

Take `C=CCCC#N`: the Potency entry in assay [1] and in assay [2] was “inactive” in each case.

In the case of `CC(C)[C@]12CC(=O)[C@H](C)[C@H]1C2`, the Potency entry in assay [1] and in assay [2] was “inactive” throughout.

Turning to `C=CCc1ccc2c(c1)OCO2`, the Potency result in assay [1] and in assay [2] was “inactive” throughout.

Regarding `O=[Se]=O`, the Potency in assay [1] was 30.4 µM (active); in assay [2], 17.1 µM (active).

`O=C(O)C(F)(F)C(F)(F)C(F)(F)C(F)(F)C(F)(F)C(F)(F)C(F)(F)C(F)(F)F`: the Potency entry in assay [1] and in assay [2] was “inactive” each time.

`Cc1nn(-c2cc(NS(C)(=O)=O)c(Cl)cc2Cl)c(=O)n1C(F)F`: the Potency entry in assay [1] and in assay [2] was “inactive” throughout.
